Bioassay records from PubChem BioAssay.
Most compounds without a hit are left out; they make up all but 21% or so of the library.
Pf growth 96h: Primary qHTS for delayed death inhibitors of the malarial parasite plastid, 96 hour incubation. AID 504834, 2011. 6.9% of 320,000 active. Potency, µM (highest dose often 28.7 µM), inactives show at the top dose activity change, negative = inhibition, most hits filed as inhibitors. P. falciparum luciferase reporter growth, 96 h; note: potency is the fitted concentration of half-maximal effect; % is set by controls: 0 for no effect and ±100 for the full control effect
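Cell-based qHTS: luciferase-tagged P. falciparum in erythrocytes (2% hematocrit, 0.05% parasitemia final) incubated with compounds for 96 hours, 37 C, 5% CO2; luciferase detection reagent then added and luminescence measured.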
NS1 inh: qHTS Assay for Inhibitors of Influenza NS1 Protein Function; Potency, µM (top dose mostly 46.1 µM), for the others: at the top dose activity, positive = more growth; 0.4% of 270,000 active; AID 2326, 2010; calls by dose curve; note: potency is the fitted concentration of half-maximal effect; actives are rising curves; nearly all actives have a fitted effect of over 50% in size
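Growth recovery, yeast-based: influenza A NS1 expressed in S. cerevisiae causes slow growth, and suppressors are detected by OD600. The parent strain without NS1 is used as positive control.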
Pf growth 48h: Primary qHTS for delayed death inhibitors of the malarial parasite plastid, 48 hour incubation; P. falciparum luciferase growth in erythrocytes, 48 h; Potency, µM (highest dose often 28.7 µM), for the others: top-dose activity change, negative = inhibition, hits mostly inhibitors; 5.9% of 310,000 active; AID 504832, 2011; note: potency is the fitted concentration of half-maximal effect; % is set by controls: 0 for no effect and ±100 for the full control effect
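Luciferase-expressing P. falciparum in infected erythrocytes (2% hematocrit, 0.1% parasitemia final) in RPMI 1640/0.5% Albumax were exposed to compound for 48 hours at 37 C, 5% CO2; growth read as luminescence.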
Shiga inhibitor: A qHTS for Small Molecule Inhibitors of Shiga Toxin; Vero cells, Shiga toxin protein synthesis inhibition reporter; inhibition, % at 38.7 µM; 9.2% of 290,000 active; in the data active = inhibition mostly above about 28%, no sharp cut-off; inactive = mostly below about 43%; note: 0% is about no effect
Cycloheximide cs: Cycloheximide Counterscreen for Small Molecule Inhibitors of Shiga Toxin. max response, %. cell reporter, cycloheximide protein synthesis inhibition counterscreen. 12% of 300,000 active; in the data active = max response mostly above about 13%, no sharp cut-off; inactive = mostly below about 14%; note: read at 38.3 µM for the half of the compounds with a filed dose; 0% is about no effect
Active calls of the source: *; i = inactive; ? = inconclusive; · = no result shown; + = active, no number; [ ] = remark or other dose. Unless noted, calls come from the whole dose curve; as a rule, active = well fitted inhibition curve with a large enough effect; inconclusive = small, poorly fitted or top-dose-only effect, or another doubt; inactive = no such curve, though single readings can be large or run the other way.

SMILES	Pf growth 96h	NS1 inh	Pf growth 48h	Shiga inhibitor	Cycloheximide cs
O=[N+]([O-])c1cc(/C=N/N/C(=N/c2ccccn2)c2ccccn2)ccc1O	?	·	0%	123*	34*
COc1ccc(F)cc1CN1CCN(C(=O)CCC(=O)Nc2nnc(C3CCCCC3)s2)CC1	?	-10%	?	-8	16
O=C(CSc1ccc(-c2ccccn2)nn1)N1CCCc2ccccc21	?	-9%	0%	1	1
CC1CCCCC1NC(=O)c1ccc(S(=O)(=O)NCC2CCCO2)cc1 (stereo unspecified)	-20%	-4%	0%	18	-2
CCCCCCC1CCC(C(=O)N2CCOCC2)CC1 (stereo unspecified)	83%	·	?	20	0
Cc1ccc(-n2c(SCCN)nnc2-c2cccc(C)c2)cc1	?	0%	10µM*	-9	-7
COc1ccc(NC(=O)CSc2nccn2C)c([N+](=O)[O-])c1	2%	·	58%	60*	23*
CC(C)(C)SCCNC(=O)CSc1ccccc1	·	3%	·	·	·
CC(=O)c1cccc(NC(=O)CSc2ccc(-c3sc(C)nc3C)nn2)c1	13µM*	-7%	-15%	35	21
O=C(Nc1ccc(Cl)cc1)c1ccc2snnc2c1	?	-16%	16%	38*	37*
Cc1cc(C(=O)Nc2cccnc2)cs1	14%	-9%	62%	15	12*
Cc1ccc(NC(=O)CNCc2cccs2)c(Br)c1	7%	-8%	7%	67*	35*
CCCOC(=O)c1c(N)n(Cc2cccs2)c2nc3ccccc3nc12	7.4µM*	3%	·	-17	-8
CC(C)OC(=O)N(C)c1ccc(C(O)(C(F)(F)F)C(F)(F)F)cc1	40%	-1%	·	37	20*
COc1ccc(C(=O)C2CCCN(Cc3cnc(C)s3)C2)cc1OC (stereo unspecified)	15µM*	-3%	4%	-13	-1
Cc1cccc(-n2c(SCC(=O)N3CCN(c4ccccn4)CC3)nnc2N2CCOCC2)c1	?	·	-17%	·	·
CC(C)Oc1ccc(C(=O)N2CCN(C(=O)c3ccco3)CC2)cc1	10µM*	5%	-5%	-6	1
COc1cc(/C=N/NC(=O)CCc2c(C)n[nH]c2C)ccc1O	16%	11%	·	-6	-2
Brc1ccc(/C=N/Nc2nc3ccccc3o2)cc1	?	-45%	76%	57*	41*
Cc1cccc(NC(=O)CSCC(=O)Nc2cc(Cl)ccc2N2CCOCC2)c1	?	·	12µM*	·	·
COc1ccccc1NC(=O)Nc1ccc(C(=O)N2CCCCC2)cc1	329%	-2%	181%	80*	27*
COC(=O)[C@]1(CC(C)C)N[C@H](c2ccc(-c3ccc(F)cc3)cc2)[C@@H]2C(=O)N(C)C(=O)[C@@H]21	6.6µM*	·	3.3µM*	·	·
COc1ccc(S(=O)(=O)N2CCC(C(=O)NCCC(=O)Nc3cccc(Cl)c3)CC2)cc1	24%	-1%	0%	-5	-3
O=C(CN1CCc2ccccc2C1)Nc1ccccc1N1CCCCCC1	·	-45%	13µM*	-4	6
COc1ccc(C(=O)Cn2c(NCCCl)nc3ccccc32)cc1	?	-12%	-2%	-2	1
SMILES	Pf growth 96h	NS1 inh	Pf growth 48h	Shiga inhibitor	Cycloheximide cs
O=C(COc1ccc(-n2ccnc2)cc1)Nc1cccc(Cl)c1	?	·	-21%	-9	-3
CC(Cc1ccccn1)NC(=O)c1ccc(OC2CCN(Cc3ccccn3)CC2)cc1 (stereo unspecified)	9.3µM*	0%	38%	24*	38*
CCC1=C2CC[C@H]3C(=O)N(CC)C(=O)[C@H]3[C@H]2[C@@]2(Cc3ccccc3)C(=NCCOC)OC(=O)N2C1=O	26%	4%	28%	-5	-7
COc1ccc(NC(=O)c2cc(-c3cccnc3)nc3ccc(C)cc23)cc1OC	?	19%	?	-8	-5
COc1cccc(C(C(=O)NC2CCCCC2)N(C(=O)c2ccccn2)c2cccnc2)c1 (stereo unspecified)	1.7µM*	-3%	-2%	-22	-3
O=C(Nc1ccc(-c2nc3c(ccc4ccccc43)o2)cc1)c1ccco1	1.9µM*	-10%	·	29	26*
CCCC(=O)Nc1cc(-c2nc3ncccc3o2)ccc1Cl	?	?	-37%	-10	6
Cc1c(N=C2N=C(NC(=O)Nc3ccc(Cl)cc3)c3ccccc32)c(=O)n(-c2ccccc2)n1C	-3%	0%	-1%	16	0
Cc1nc(-c2ccc(Cl)cc2)sc1C1(C)CC(c2cccc([N+](=O)[O-])c2)=NO1 (stereo unspecified)	57%	-7%	1%	17	18*
CC(Nc1ccccc1)C(=O)Nc1ccc(F)cc1 (stereo unspecified)	-18%	-2%	·	-9	-1
CN1CCN(c2nc(N(C)C)oc(=O)c2C#N)CC1	0.0037µM*	5%	-13%	-16	-3
O=C(CCC(=O)Nc1ccccc1Cl)NNC(=O)Nc1cccc([N+](=O)[O-])c1	0%	-7%	?	-4	8
COc1ccc(NC(=O)/C=C/c2cccc(Br)c2)cn1	?	-67%	18%	55*	27*
C/C(=N\Nc1nnc2c3ccccc3n(C)c2n1)c1ccc(C)o1	?	-15%	?	29	13
O=C(/C=C/c1ccccc1)Nc1ccc(Br)cn1	123%	-7%	428%	+	31*
N#Cc1cc2c(nc1SCC(=O)O)CCCC2	-16%	1%	19%	-19	3
O=C1CC(c2ccc3c(c2)OCCO3)Oc2ccc([N+](=O)[O-])cc21 (stereo unspecified)	448%	-4%	111%	88*	46*
COc1ccc(NC(=O)c2onc(C)c2Cl)cc1OC	16%	-7%	·	49*	51*
O=C(O)Cc1sc(-c2ccccc2)nc1-c1ccccc1	20%	-68%	-4%	-9	-3
Cc1ccc(C(=O)CSc2ncnc3ccccc23)o1	15%	·	15%[5.75 µM]	110*	26*
O=c1c2c3nc4ccccc4nc3n(-c3cccc(F)c3)c2ncn1Cc1ccc2c(c1)OCO2	?	?	0%	-2	-3
Cc1ccc(NC(=O)CSC(C)c2nc3ccccc3c(=O)[nH]2)cc1 (stereo unspecified)	15µM*	6%	8%	-6	-1
CC(=O)N1CCc2cc(N=NC3=C(O)CC(C)(C)CC3=O)ccc21	32%	·	?	46*	27*
Cc1ccc(C(=O)Nc2nccc(C)n2)cc1	85%	8%	84%	·	12
COc1ccc(-c2ccc(SCC(=O)c3ccccc3)nn2)cc1OC	-5%	·	-24%	24	22
